Data on 93 compounds can be found in PubChem BioAssay AID1347418 (Sanford-Burnham Center for Chemical Genomics, 2020).

Several values for one entry are separate records, joined by “and”; a condition that tells them apart may be missing. Equal entries are not always repeated. The campaign covered roughly 1,300 compounds. About 750 (58%) were called active. Some of the results follow. The source holds several records for some structures; these can differ, active in one and inactive in another.

The target of the assay is Sulfhydryl oxidase 1 (Homo sapiens) (UniProt O00391). Kind of assay: inhibition of human sulfhydryl oxidase QSOX1 – biochemical, ROS-Glo H2O2 luminescence, HTS, primary screen (AID 1347418). As to conditions: recombinant QSOX1, ROS-Glo H2O2 luminescence, at 12.5 µM, stronger effect = higher value; active = any value above zero unless noted.
Sequence of Sulfhydryl oxidase 1 (Homo sapiens) (O00391 whole entry, looked up): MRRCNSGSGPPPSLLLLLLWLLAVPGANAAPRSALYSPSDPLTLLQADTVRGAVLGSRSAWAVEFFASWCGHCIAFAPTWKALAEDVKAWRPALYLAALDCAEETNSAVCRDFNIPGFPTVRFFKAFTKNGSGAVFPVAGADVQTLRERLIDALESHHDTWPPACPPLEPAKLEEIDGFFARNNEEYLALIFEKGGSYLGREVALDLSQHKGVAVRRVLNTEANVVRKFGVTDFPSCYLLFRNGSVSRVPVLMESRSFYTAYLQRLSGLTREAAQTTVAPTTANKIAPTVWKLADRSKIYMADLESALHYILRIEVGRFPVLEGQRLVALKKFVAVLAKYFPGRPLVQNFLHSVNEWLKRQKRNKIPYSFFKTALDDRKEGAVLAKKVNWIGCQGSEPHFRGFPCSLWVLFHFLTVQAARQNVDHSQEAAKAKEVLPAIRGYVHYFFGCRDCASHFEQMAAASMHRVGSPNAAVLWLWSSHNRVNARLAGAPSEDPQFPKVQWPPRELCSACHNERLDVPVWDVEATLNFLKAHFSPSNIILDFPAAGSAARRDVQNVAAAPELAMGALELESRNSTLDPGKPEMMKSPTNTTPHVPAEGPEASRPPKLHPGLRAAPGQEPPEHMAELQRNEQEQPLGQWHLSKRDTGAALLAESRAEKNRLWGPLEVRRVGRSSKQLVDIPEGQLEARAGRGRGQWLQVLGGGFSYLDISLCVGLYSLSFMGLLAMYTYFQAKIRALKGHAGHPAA
Consider `CN1C2CCC1CC(OC(=O)c1cc(Cl)cc(Cl)c1)C2` (stereo not drawn), for which the inhibition is -0.7% (inactive). For `Clc1ccc(N2CC3CCC(C2)N3)nn1`, the inhibition is 1.8% (active). On to `O=[N+]([O-])c1cc(O)c(O)c([N+](=O)[O-])c1`, for which the inhibition is 13% (active). As to `CC(CCc1ccccc1)NC(C)C(O)c1ccc(O)cc1` (stereo not drawn), the inhibition is 0.8% (active).

Regarding `OCc1cnc[nH]1`, the inhibition was -0.7% (inactive). With `C[C@H]1C2Cc3ccc(O)cc3C1(C)CCN2CC1CC1` (stereo partly drawn), the inhibition was 4.5% [setting not given] (active).

With `Cc1nccc2c1[nH]c1ccccc12`, the inhibition is -2% [setting not given] (inactive). As to `CC1=NN=C(c2ccc(N)cc2)c2cc3c(cc2C1)OCO3`, the inhibition is 10.6% (active). In the case of `CCCN1CCC[C@H](c2cccc(O)c2)C1`, the inhibition was 0.7% (active). With `CCCN1CCO[C@@H]2c3cc(O)ccc3OC[C@H]21`, the inhibition was 4.3% (active). Next, `NCC(O)c1ccc(O)cc1` (stereo not drawn): 6.8% [setting not given] (active); `COc1ccc2c(c1)c(CCN1CCOCC1)c(C)n2C(=O)c1cccc(Cl)c1Cl`: 1.4% (active); `CCCN1CCC[C@@H](c2cccc(O)c2)C1`: -1.9% (inactive).

As to `O=C(Cc1ccc(Cl)c(Cl)c1)N1CCCCC1CN1CCCC1` (stereo not drawn), the inhibition was -1.7% (inactive). Consider `Oc1ccc2c3c1O[C@H]1c4[nH]c5c(c4C[C@@]4(O)[C@@H](C2)N(CC2CC2)CC[C@]314)C[C@@]1(O)[C@H]2Cc3ccc(O)c4c3[C@@]1(CCN2CC1CC1)[C@H]5O4`, for which the inhibition is 0.3% (active). `COc1ccc(C(CN(C)C)C2(O)CCCCC2)cc1` (stereo not drawn): the inhibition is -1.3% (inactive).

Turning to `CN1CCC(c2c[nH]c3ccc(O)cc23)CC1`, the inhibition was 26.8% (active). For `C[C@H](N)Cc1cccc(C(F)(F)F)c1`, the inhibition is 1.6% [setting not given] (active). On to `O=C(O)[C@@H]1CCN1`, for which the inhibition was 9.3% (active). `NN=C(N)N`: the inhibition was 6.4% (active) and -1.5% (inactive).

Regarding `CC(C)NP(=O)(NC(C)C)OP(=O)(NC(C)C)NC(C)C`, the inhibition was 10.1% (active). Take `NCCc1ccc(S(=O)(=O)F)cc1`: the inhibition was 5.8% (active).

For the compound `CC(NC(C)(C)C)C(=O)c1cccc(Cl)c1` (stereo not drawn), the inhibition was 0.7% [setting not given] (active). For `CC12NC(Cc3ccccc31)c1ccccc12` (stereo not drawn), the inhibition is 1.2% [setting not given] (active). As to `C[Se]C[C@H](N)C(=O)O`, the inhibition is 3.9% (active).

Take `CC(=O)[C@H]1CC[C@H]2[C@@H]3CC[C@H]4C[C@](C)(O)CC[C@]4(C)[C@H]3CC[C@]12C`: the inhibition is 0.1% [setting not given] (active). For `CC(=O)[C@H]1CCC2C3CC[C@H]4C[C@H](O)CC[C@]4(C)C3CC[C@@]21C` (stereo partly drawn) the value was -2.4% [setting not given] (inactive).

Regarding `CCCN1CCC[C@@H]2Cc3nc(N)ncc3C[C@H]21`, the inhibition is -0.3% (inactive). `COc1ccc2[nH]c3c(c2c1)CCNC3`: the inhibition is 0.8% (active). On to `Cc1ncc(CNC(=O)N(CCCl)N=O)c(N)n1`, for which the inhibition was -0.8% (inactive). With `CC(C)Oc1cccnc1N(C)C1CCN(Cc2ccccc2)CC1`, the inhibition is 8.9% (active).

As for `O=c1c2ccccc2[se]n1-c1ccccc1`, the inhibition was 61% [setting not given] (active).

With `NC(CCCCCP(=O)(O)O)C(=O)O` (stereo not drawn), the inhibition is -4.6% (inactive). Next, `NC(=NCCC[C@H](N)C(=O)O)N[N+](=O)[O-]`: -2.6% (inactive). Next, `CC(Cc1ccc(O)cc1)NCC(O)c1cc(O)cc(O)c1` (stereo not drawn): 7.9% [setting not given] (active); `CCCN(CCC)C1CCc2ccc(O)cc2C1` (stereo not drawn): 3.7% (active). For `C/C(O)=C(\C#N)C(=O)Nc1cc(Br)ccc1Br` the value was -1.3% (inactive); for `CC[C@@H](CO)NC(=O)[C@@H]1C=C2c3cccc4c3c(cn4C)C[C@H]2N(C)C1`, 1.6% [setting not given] (active); for `CCCN1CCc2cc(O)cc3c2[C@H]1Cc1ccc(O)c(O)c1-3`, 29.9% (active). For the compound `NC1CC1c1ccccc1` (stereo not drawn), the inhibition was -0.7% (inactive). On to `O=c1[nH]oc2c1CCNC2`, for which the inhibition is -7.3% (inactive). With `CCOC(=O)c1ncn2c1[C@@H]1CCCN1C(=O)c1cc(OC)ccc1-2`, the inhibition was 3.1% (active). `O=C(O)Cc1cnc[nH]1`: the inhibition was 4.8% (active). `Fc1ccc(C(OCCN2CCN(CCCc3ccccc3)CC2)c2ccc(F)cc2)cc1`: the inhibition is 6.5% (active). As for `Cc1ncsc1CCCl`, the inhibition was 4.8% (active).

With `Oc1ccc2c3c1O[C@H]1c4[nH]c5ccccc5c4C[C@@]4(O)C(C2)N(CC2CC2)CCC314` (stereo partly drawn), the inhibition was 8.5% [setting not given] (active).

`CCCCC/C=C\C/C=C\C/C=C\C/C=C\CCCC(=O)NCC(=O)O`: the inhibition was 2.2% (active). As to `O=C(O)CC[N+](=O)[O-]`, the inhibition was -3.4% [setting not given] (inactive). As to `COc1ccc2c(c1O)-c1cccc3c1[C@@H](C2)N(C)CC3`, the inhibition was 3.5% (active). For `COC(=O)[C@@H](N)CCCN=C(N)N[N+](=O)[O-]` the value was 2.4% (active); for `Clc1cnc(Oc2ccc(Oc3ncc(Cl)cc3Cl)cc2)c(Cl)c1`, -1.5% [setting not given] (inactive). For `c1ccc2sc(C3(N4CCCCC4)CCCCC3)cc2c1` the value was 0.2% (active); for `COc1cc(CC(C)N)c(OC)cc1I` (stereo not drawn), 4.3% [setting not given] (active); for `C#CCOC(=O)C1=CCCN(C)C1`, -6.3% (inactive). As to `O=C(N[C@H]1CN2CCC1CC2)c1ccc(Cl)cc1`, the inhibition is 0.7% (active). As to `O=[N+]([O-])c1ccc2nc(N3CCNCC3)ccc2c1`, the inhibition was 0.9% (active).

`C[C@]12Cc3cn4c(nc3C=C1CCC1C2CC[C@@]2(C)[C@H]1CC[C@@]2(O)C#N)nc1ccccc14` (stereo partly drawn): the inhibition was 2.7% (active). For `O=c1[nH]c2ccccc2n1CCCN1CCC(n2c(=O)[nH]c3cc(Cl)ccc32)CC1` the value was -1.8% [setting not given] (inactive). For `CC(O)(CS(=O)(=O)c1ccc(F)cc1)C(=O)Nc1ccc(C#N)c(C(F)(F)F)c1` (stereo not drawn), the inhibition was -1.2% [setting not given] (inactive). For `C=CCN1CC[C@]23c4c5ccc(O)c4O[C@H]2/C(=N/NC(=O)c2ccccc2)CC[C@@]3(O)[C@H]1C5`, the inhibition was -0.4% [setting not given] (inactive). For `C=C(C)[C@H]1CN[C@H](C(=O)O)[C@H]1CC(=O)O` the value was -6.1% (inactive); for `C[C@@H](N)Cc1cnc[nH]1`, 11.8% (active). In the case of `NCc1cc(=O)[nH]o1`, the inhibition is -4.8% (inactive). For `COc1ccc2c(c1OC)C(=O)O[C@H]2[C@@H]1c2cc3c(cc2CCN1C)OCO3`, the inhibition is -2.2% (inactive). With `CCCN(CCC)[C@H]1CCc2c(F)ccc(O)c2C1`, the inhibition was -4.8% (inactive). `C[C@]12CCC3C(CC[C@H]4C[C@H](O)CC[C@]34C)C1CC[C@@H]2C(=O)CO` (stereo partly drawn): the inhibition was -1.5% (inactive). For `Cc1cccc(C)c1NC(=O)CN1CCCC1=O` the value was 3% [setting not given] (active); for `NC(N)=NOCCC(N)C(=O)O` (stereo not drawn), -1% (inactive). In the case of `C=CCN1CCC23c4c5ccc(O)c4O[C@H]2C(=O)CC[C@@]3(O)C1C5` (stereo partly drawn), the inhibition was 3.2% [setting not given] (active). Turning to `NCC(CC(=O)O)c1ccc(Cl)cc1` (stereo not drawn), the inhibition was 1.1% [setting not given] (active). Turning to `CC(=O)NCCc1c[nH]c2ccccc12`, the inhibition was 12.2% [setting not given] (active). For `O=C(CCCN1CCC2(CC1)C(=O)NCN2c1ccccc1)c1ccc(F)cc1` the value was -1% [setting not given] (inactive). With `CCCn1c(=O)c2[nH]c(C3CCCC3)nc2n(CCCOC(=O)c2ccc(S(=O)(=O)F)cc2)c1=O`, the inhibition was -1.3% (inactive). For the compound `CCCC(C)(COC(N)=O)COC(=O)NC(C)C` (stereo not drawn), the inhibition is 1.5% [setting not given] (active). With `CCCN1CC[C@@H]2c3cc(O)ccc3CC[C@@H]21`, the inhibition was -5.9% (inactive). For `NNC(N)=O` the value was 2% (active). With `CC(=O)[C@H]1CC[C@H]2[C@@H]3CC[C@H]4C[C@H](O)CC[C@]4(C)[C@H]3C(=O)C[C@]12C`, the inhibition is -0.2% [setting not given] (inactive). Turning to `O=C1CCCN1CC#CCN1CCCC1`, the inhibition was -8.1% [setting not given] (inactive). As for `CC(C)N(CCC(C(N)=O)(c1ccccc1)c1ccccn1)C(C)C` (stereo not drawn), the inhibition is 6.1% [setting not given] (active). `CN(C(=O)Cc1ccc(Cl)c(Cl)c1)C(CN1CCCC1)c1cccc(OCC(=O)O)c1` (stereo not drawn): the inhibition was 1.2% (active).

`NC(=O)c1ccc(OCC(O)CN2CC=C(c3ccc(F)cc3)CC2)cc1` (stereo not drawn): the inhibition is 0.4% (active). Consider `c1ccc2c(N3CCNCC3)cccc2c1`, for which the inhibition is 2.2% (active). Consider `Cc1sc2ccccc2c1CC1=NCCN1`, for which the inhibition was -3.3% (inactive). Consider `CCNC(=O)[C@H]1O[C@@H](n2cnc3c(N)ncnc32)C(O)[C@H]1O` (stereo partly drawn), for which the inhibition is 3.3% (active). For `CN(N=O)c1ccc(O)c(O)c1` the value was 5.2% (active); for `CCCN1CCC[C@@H]2Cc3[nH]ncc3C[C@H]21`, -2.4% (inactive); for `Nc1ccc(CCN2CCN(c3cccc(C(F)(F)F)c3)CC2)cc1`, 2.2% (active).

As to `NC(Cn1oc(=O)[nH]c1=O)C(=O)O` (stereo not drawn), the inhibition is 2.7% (active).

Consider `N[C@@H](CCl)C(=O)O`, for which the inhibition was -3.4% (inactive).

Consider `NCC(O)c1cc(O)c(O)cc1F` (stereo not drawn), for which the inhibition was 12.3% (active).

Consider `CC(C)[C@H]1CN[C@H](C(=O)O)[C@H]1CC(=O)O`, for which the inhibition was 0.8% (active). Take `C=CCN1CCc2cccc3c2[C@H]1Cc1ccc(O)c(O)c1-3`: the inhibition was 23.6% (active).

`CN1C(=O)CCS(=O)(=O)C1c1ccc(Cl)cc1` (stereo not drawn): the inhibition was 4.6% (active).

As usually defined, the inhibition is the drop in the measured response relative to a control, in per cent.
